Among the data in PubChem BioAssay are z-score values, retold here.

The source made the active and inactive calls. No rule for the calls is given here.

The test is described as follows: P. aeruginosa biofilm formation inhibitors, primary screen, PAO1 strain, BacTiter-Glo luminescence, LB-PBS (AID 1144). As to conditions: 12 h, higher = more signal.
For the molecule `O=C1OCC=C[C@H]2OC34C=CCN(c5ccc(Cl)cc5)C(=O)[C@H]3N(CCCCCO)C(=O)[C@@H]4[C@@H]12` (stereo not given in full), the z-score was 1.73 (inactive). To `CC(C)(C)OC(=O)CC[C@]1(C(=O)NCCN2CCOCC2)N=C(c2ccc(OCCCO)cc2)O[C@H]1c1ccccc1N=[N+]=[N-]` belongs 0.145 (inactive); to `COC(=O)C1(Cc2ccccc2)C=C2C(=C(c3ccccc3)C(=O)C2C)CN1` (stereo not given), 0.125 (inactive); to `COc1cc(CO)cc(I)c1O[C@H]1C=C(C(=O)NCCO)C[C@@H](N(CC2CCCCC2)C(=O)c2ccc(C(F)(F)F)cc2)[C@@H]1O`, -0.312 (inactive). As for `COc1ccc([Si](C)(C)[C@H]2[C@H](CCn3cc(CCO)nn3)O[C@@]3(C(=O)N(Cc4ccc(N5C(=O)c6cccc7cccc5c67)cc4)c4ccccc43)[C@@H]2C)cc1`, the z-score is -0.152 (inactive). To `CC=CC(O)C1C=CC2C(=O)N(C)C(=O)C2N1Nc1ccc([N+](=O)[O-])cc1[N+](=O)[O-]` (stereo not given) belongs -0.658 (inactive); to `COCCCNC(=O)[C@]1(Cc2ccccc2N=[N+]=[N-])N=C(c2ccc(OCCCO)cc2)O[C@@H]1c1ccccc1N=[N+]=[N-]`, 0.524 (inactive); to `[N-]=[N+]=NCc1ccccc1C[C@@]1(C(N)=O)N=C(c2ccc(OCCCO)cc2)O[C@@H]1c1ccccc1CN=[N+]=[N-]`, 0.0387 (inactive). Regarding `O=C1NC(=O)C2C1C=CC(C(O)c1ccc3c(c1)OCO3)N2Nc1ccccn1` (stereo not given), the z-score was -1.72 (inactive). In the case of `O=C1C[C@]2(c3ccc([N+](=O)[O-])cc3)C(=O)N(Cc3ccccc3)c3cc(CO)ccc3[C@H]2N1CC12CC3CC(CC(C3)C1)C2` it was 0.435 (inactive); in that of `COc1cc2c(cc1OC)CN(C(=O)[C@H]1[C@@H]3C(=O)O[C@@H](c4ccccc4)[C@@H](c4ccccc4)N3[C@@H](c3ccc(OCCO)cc3)[C@]13C(=O)Nc1ccc(C#CCCO)cc13)CC2`, -0.0983 (inactive). In the case of `CC(C)NC(=O)[C@@]1(C)c2ccccc2C(=O)N(C(C)C)[C@H]1c1ccc(CO)cc1` it was -0.272 (inactive); in that of `C=CCC(OC(C)=O)[C@@H]1[C@@H](N(Cc2cc3ccccc3o2)C(=O)Cc2ccc(F)cc2)c2cc(OCCCO)ccc2N1C(=O)c1ccc2ccccc2n1` (stereo not given in full), -0.398 (inactive).

On to `O=C1O[C@@H](c2ccccc2)[C@@H](c2ccccc2)N2[C@@H](c3ccc(O)cc3)[C@]3(C(=O)Nc4ccc(C#CCCO)cc43)[C@@H](C(=O)Nc3nc4ccccc4s3)[C@H]12`, for which the z-score was 0.422 (inactive).

Consider `C=C(CCCC)/C(=C/C[C@@H](OC(C)=O)c1ccc(CO)o1)c1cc(C(=O)OC)ccc1OC`, for which the z-score was -0.504 (inactive). To `O=C1OC[C@@H](c2ccccc2)N2CC(/C=C/c3ccccc3)=CC12` (stereo not given in full) belongs 0.476 (inactive); to `CCOC(=O)[C@H]1C/C=C/C[C@H](C(=O)OCC)C(=O)O[C@H]2[C@@H](OC)O[C@H](CO)[C@@H](OC(=O)CCc3ccccc3)[C@@H]2OC1=O`, -1.28 (inactive); to `[N-]=[N+]=Nc1ccccc1C[C@@]1(C(=O)O)N=C(c2ccc(OCCCO)cc2)O[C@@H]1c1ccccc1`, -0.078 (inactive). As for `CC(C)(C)N1CC=CC23O[C@@H]4C=CCOC(=O)[C@@H]4[C@H]2C(=O)N(CCCO)[C@@H]3C1=O` (stereo not given in full), the z-score was 0.0204 (inactive). Turning to `COC1(C)CN(Cc2ccccc2Br)[C@H](/C=C/c2ccccc2)[C@H](Cc2ccccc2)O1` (stereo not given in full), the z-score was -0.198 (inactive). In the case of `O=C(N1CCCCC1)[C@@]1(Cc2ccccc2)COC(c2ccc(OCCCO)cc2)=N1` it was 0.496 (inactive); in that of `COC(=O)[C@@]1(Cc2ccc(F)cc2)[C@H]2c3cc(C(=O)N4CCCC4)n(CCc4c[nH]c5ccc(OC)cc45)c3C[C@H]2CN1C(=O)c1ccccc1`, -0.23 (inactive); in that of `[N-]=[N+]=Nc1ccccc1[C@@H]1OC(c2ccc(OCCCO)cc2)=N[C@]1(CCS(=O)(=O)c1ccccc1)C(=O)NCCN1CCOCC1`, -0.124 (inactive).

As to `CN1C(=O)C2C=CC(C(O)c3c(F)cccc3Cl)N(Nc3ccccc3)C2C1=O` (stereo not given), the z-score is 0.402 (inactive).

In the case of `COC(=O)[C@@]1(Cc2ccccc2)[C@H]2c3cc(C(=O)N4CCCC4)[nH]c3C[C@H]2CN1C(=O)c1ccccc1`, the z-score was -0.39 (inactive).

On to `NCCCCCCNC(=O)[C@H]1C[C@H]2C(=O)N[C@@H](Cc3ccccc3)C(=O)N2[C@H]1c1ccc(O)cc1`, for which the z-score was -0.652 (inactive). As for `C[N+](C)(C)CCCC[C@@H]1NC(=O)[C@@H]2C[C@H](C(=O)O)[C@H](c3ccc(O)cc3)N2C1=O`, the z-score is -0.771 (inactive). As to `C=C(CCCC)C(=O)CC[C@@H](OC(=O)c1cccnc1)c1ccccc1OCCO`, the z-score is -0.325 (inactive). Take `O=C1O[C@@H](c2ccccc2)[C@@H](c2ccccc2)N2[C@@H](c3ccccc3OCCO)[C@]3(C(=O)Nc4ccccc43)[C@@H](C(=O)NC[C@H](O)c3ccccc3)[C@H]12`: the z-score is -0.668 (inactive). Regarding `CC(C)(C)OC(=O)CC[C@]1(C(=O)O)N=C(c2ccc(OCCCO)cc2)O[C@H]1c1ccccc1`, the z-score was -0.278 (inactive). In the case of `C=C(/C=C/CNS(=O)(=O)c1ccc(C)cc1)[C@H](O)[C@H]1CCCN1S(=O)(=O)c1ccccc1[N+](=O)[O-]` it was 1.01 (inactive); in that of `CCOC(=O)C1=CC[C@@H](c2ccccc2C(F)(F)F)N(S(=O)(=O)c2ccc(C)cc2)C1`, -0.0874 (inactive); in that of `CN(C)CCCN1C(=O)[C@@]2(c3ccc([N+](=O)[O-])cc3)CC(=O)N(CC34CC5CC(CC(C5)C3)C4)[C@@H]2c2ccc(CO)cc21`, 0.878 (inactive). In the case of `CN1C2C=C(CCCO)C(C3C(=O)N(C(N)=O)C(=O)C32)C1c1cccs1` (stereo not given) it was 0.628 (inactive); in that of `CCOC(=O)C1=CC[C@@H](c2ccc([N+](=O)[O-])cc2)N(S(=O)(=O)c2ccc(C)cc2)[C@H]1c1ccccc1`, -0.41 (inactive).
